# Most compounds without a hit are left out; they make up all but 3.6% or so of the library.
# KAT2A inh = GCN5L2 (KAT2A) acetyltransferase inhibition; GCN5L2 HAT assay, ThioGlo1 CoA-SH fluorescence; Potency, µM (top dose mostly 58.9 µM), inactives show at the highest dose activity change, negative = inhibition, most hits filed as inhibitors; hit rate 0.21% among 390,000; also: % is scaled to controls: 0 for no effect and ±100 for the full control effect
#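 Preincubate 20nM GCN5L2 with compound 15 min, RT → add 50uM ThioGlo1 + 75uM H3(1-25) + 70uM acetyl-CoA → read fluorescence 0 and 20 min. Primary qHTS; fluorescent artifacts likely.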
# IMPase Li inh = cell-permeable IMPase inhibitors with lithium potentiation | CHO-M1 cells, IP1 TR-FRET (IP-One), carbachol + lithium | Potency, µM (doses to about 59.4 µM), inactives show at the highest dose activity, negative = IMPase inhibition, usual class: inhibitors | hit rate 0.35% among 210,000 | AID 1457;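 also: IP1 builds up when IMPase is blocked and the TR-FRET signal falls; plate controls were basal vehicle for no effect and high inhibitor control for full effect; nearly all actives have a fitted effect of over 50% in size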
#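 CHO cells stably expressing M1 receptor (2000/well, cultured 16–30 h) treated 30 min at 37C with compound plus low lithium. Cytosolic IP1 by TR-FRET (665/620 ratio and 620 channel) after 10 min lysis; AC50 by Hill fit.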
# JMJD2E inh = JMJD2E (human) inhibition; B2RXH2; JMJD2E catalytic domain, FDH-coupled NADH fluorescence (FDH is formaldehyde dehydrogenase); Potency, µM (doses to about 57.1 µM), for the others: at the highest dose activity change, negative = inhibition, hits mostly inhibitors; hit rate 1.6% among 230,000; active = well fitted inhibition curve with a large enough effect, not every such curve was filed as active; inconclusive = small, poorly fitted or top-dose-only effect, or another doubt; inactive = no such curve, though single readings can be large or run the other way;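 also: 0% = wells with enzyme and -100% = buffer wells without enzyme; nearly all actives have a fitted effect of over 50% in size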
# Target sequence (B2RXH2 1-337 limits assumed): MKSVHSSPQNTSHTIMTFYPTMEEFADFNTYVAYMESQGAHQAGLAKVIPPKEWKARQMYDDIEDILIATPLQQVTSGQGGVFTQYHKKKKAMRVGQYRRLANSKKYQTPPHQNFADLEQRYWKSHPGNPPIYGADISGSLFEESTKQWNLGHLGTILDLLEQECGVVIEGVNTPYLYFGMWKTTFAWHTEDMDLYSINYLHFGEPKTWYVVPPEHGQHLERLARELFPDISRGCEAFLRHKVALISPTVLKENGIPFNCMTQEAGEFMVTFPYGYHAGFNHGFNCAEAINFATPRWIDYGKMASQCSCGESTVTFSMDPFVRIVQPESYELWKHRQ
# NPSR antag = blocks cAMP signaling of the human neuropeptide S receptor; Q6W5P4; CHO-NPSR cells, cAMP TR-FRET, antagonist mode; Potency, µM (titrated, usually from 38.3 µM), inactives show top-dose activity change, negative = inhibition, actives largely listed as inhibitors; hit rate 1% among 220,000; AID 1461; also: % is scaled to controls: 0 for no effect and ±100 for the full control effect; nearly all actives have a fitted effect of over 50% in size
# Target sequence (Q6W5P4 whole entry, looked up): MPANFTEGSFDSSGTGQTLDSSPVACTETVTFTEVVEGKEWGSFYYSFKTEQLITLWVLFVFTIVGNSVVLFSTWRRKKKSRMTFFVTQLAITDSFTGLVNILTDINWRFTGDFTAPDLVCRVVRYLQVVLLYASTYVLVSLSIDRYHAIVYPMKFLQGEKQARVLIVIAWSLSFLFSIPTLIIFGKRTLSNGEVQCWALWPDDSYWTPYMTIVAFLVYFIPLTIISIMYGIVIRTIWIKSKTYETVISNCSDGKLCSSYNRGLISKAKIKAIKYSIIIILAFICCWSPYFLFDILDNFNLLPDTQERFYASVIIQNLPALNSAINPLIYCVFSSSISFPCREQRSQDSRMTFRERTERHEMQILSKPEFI
# Epigenetic reg = derepresses silenced GFP reporter in murine cells. Potency, µM (titrated, usually from 53.9 µM), for inactives: at the top dose GFP activation, hits mostly activators. murine LDR cells, GFP reporter derepression, 30 h. AID 1865. hit rate 0.2% among 280,000; also: % of control where 0% means no effect; nearly all actives have a fitted effect of over 60% in size
#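 Murine LDR cells bearing a silenced CMV-driven GFP reporter were exposed to compound for 30 h at 37 C. After PBS washes, GFP-positive cells (20-120 um objects) counted by laser-scanning microplate cytometry.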
# Sfp inh = inhibitors of Bacillus subtilis Sfp phosphopantetheinyl transferase. Q9F4F7. Biochemical Sfp PPTase activity, qHTS. Potency, µM, inactives show largest response in the series, negative = inhibition, most hits filed as inhibitors. hit rate 3.5% among 310,000. AID 1490;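 also: the enzyme is Sfp with the accession as filed and its product quenches rhodamine fluorescence; 0% = enzyme reaction without inhibitor and -100% = no enzyme wells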
#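 Compounds were incubated with enzyme (final 15 nM) for 15 min at room temperature before substrate addition started the reaction. Fluorescence at 525 nm excitation, 598 nm emission was recorded immediately and after 30 minutes.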
# Starred values were filed as active, the others as inactive; ? = inconclusive; · = no result shown; ! = a repeat was not active; [ ] = dose if it differs, or a comment. Unless noted, calls follow the shape of the dose curve; as a rule, active = well fitted curve in the direction sought with a large enough effect; inconclusive = small, poorly fitted or top-dose-only effect, or another doubt; inactive = no such curve, though single readings can be large; an effect the other way counts as inactive or inconclusive. Potency is read from the fitted curve at half-maximal effect.
SMILES,KAT2A inh,IMPase Li inh,JMJD2E inh,NPSR antag,Epigenetic reg,Sfp inh
CCCCC1=CC2=CC(=O)C(C)(OC(=O)CC)C(=O)C2=CN1c1ccc(OC)cc1 (stereo unspecified),5%,-3%,?,-6%,-2%,3%
Cc1cccc(/C=N/NC(=O)C[n+]2ccccc2)c1,-1%,·,·,·,·,·
O=C(CCCn1c(=O)[nH]c2ccccc2c1=O)N1CCN(c2ccccc2)CC1,-2%,·,·,·,-1%,·
CCOc1ccc(NC(=O)c2sc3nc4c(cc3c2N)CN(Cc2ccccc2)CC4)cc1,-9%,·,·,·,16µM*,·
CC(=O)N1CCC2(CC1)CCN(c1ccc(-c3ccccc3)cc1)CC2,-11%,9%,·,·,·,56µM*
COCCn1c(SCC(=O)c2ccc(F)cc2)nnc1C(C)C,-3%,14%[38.3 µM],?,-1%[46.1 µM],-1%,56µM*
O=C(Nc1nc2n(n1)C(c1ccccc1)C=C(c1ccccc1)N2)c1ccccc1 (stereo unspecified),-15%,·,·,·,5%,·
O=C(/C=C/c1ccc(O)c(O)c1)OC(Cc1ccc(O)c(O)c1)C(=O)O (stereo unspecified),?,23%,4µM*,·,2%,79µM*!
Nc1nc(CSCc2ccccc2)nc(N2CCOCC2)n1,1%,27%[38.3 µM],-12%,-7%[46.1 µM],0%,28µM*
CS(=O)(=O)N1CCC2(CCCN(c3cccc(-c4ccccc4)c3)C2)CC1,-16%,-2%,·,·,·,13%
Cc1ccc(C=Nc2ccccc2C(N)=O)o1,-6%,-9%,2%,11%,-6%,-50%
CCOc1cc(/C=C2/C(=O)ON=C2C)ccc1O,6%,·,·,·,·,-19%
c1ccc(-c2ccccn2)nc1,-2%,-2%,?,16%,2%,-10%
NC(CS)C(=O)O (stereo unspecified),11%,·,·,·,·,18µM*
CCN(CC)CC[n+]1ccc2c(C)c3[nH]c4ccc(O)cc4c3c(C)c2c1,·,37%,·,·,·,·
CCOC(=O)c1sc(N/N=C/c2cccc(C)c2)nc1C,-1%,10%[38.3 µM],?,-18%[46.1 µM],0%,-14%
COc1ccc(/C=C/C(=O)NC(=S)NNC(=O)c2cnccn2)cc1,-2%,·,7.9µM*,4%,0%,19%
O=C(Nc1nc(-c2ccccn2)cs1)C1CC1,-5%,5%,-14%,7%,-1%,-12%
CCSc1nnc(N2C(=O)C(O)=C(C(=O)c3ccco3)C2c2cccc(OC)c2)s1 (stereo unspecified),-7%,·,·,·,·,?
C/C=C/C/C=C/CCC(=O)[C@H]1O[C@H]1C(N)=O,-2%,0%,·,·,6%,7%
NC(=S)Nc1cc(Cl)ccc1Cl,5%,·,0%,-24%,0%,?
O=C(O)/C=C\c1ccc(O)c(O)c1,0%[21.4 µM],1%,11µM*,·,0%[16.9 µM],35µM*
CCCC(=O)NCc1ccc2c(c1)cc(C)n2C,-8%,-13%[38.3 µM],?,-8%[46.1 µM],-2%,?
O=C(O)c1ccc(CSc2nnc(-c3ccco3)o2)cc1,-3%,-2%[38.3 µM],-3%,-12%[46.1 µM],-1%,7%
O=C(CCN1C(=O)/C(=C\c2cccs2)SC1=S)Nc1ccc(C(=O)O)cc1,1%,·,·,·,·,13%
SMILES,KAT2A inh,IMPase Li inh,JMJD2E inh,NPSR antag,Epigenetic reg,Sfp inh
C=CCNC(=S)NNc1nc2sc3c(c2c(=O)[nH]1)CC(C)(C)OC3,1%,·,·,·,·,7.1µM*
Cc1nn(-c2nnc(C)c(=O)[nH]2)c(C)c1SCC(=O)Nc1ccc(C(C)C)cc1,-30%,2%[38.3 µM],-27%,-17%[46.1 µM],0%,-29%
O=C(COc1ccccc1)NNc1c2ccccc2nc2ccccc12,-14%,53%[38.3 µM],3%,10µM*,-2%,17%
Cc1ccc(O)c(/C=N/NC(=O)c2[nH]ncc2Br)c1,-2%,-3%,3.2µM*,-14%,1%,0%
COC(=O)C(CC(C)C)NC(=O)CSc1nc(-c2ccccc2)c(C#N)c(=O)[nH]1 (stereo unspecified),-9%,8.9µM*,1%,7%[46.1 µM],-1%,10%
O=C(Nc1ccccc1)Nn1cnnc1,-1%,·,·,·,·,14%
CC(C)ON(C(C(=O)NO)C(C)C)S(=O)(=O)c1ccc(-c2ccccc2)cc1 (stereo unspecified),14%,·,·,·,·,-7%
O=C(NNc1ncc(C(F)(F)F)cc1Cl)c1c(Cl)cccc1Cl,-13%,-22%[38.3 µM],1%,?,0%,21%
S=C(NN=C(C1CC1)C1CC1)Nc1ccccc1,-5%,0%,-3%,-1%[46.1 µM],-4%,20µM*
O=c1cc(-c2cc(O)c(O)c([C@@H]3O[C@H](CO)[C@@H](O)[C@H](O)[C@H]3O)c2)oc2cc(O[C@@H]3O[C@H](CO)[C@@H](O)[C@H](O)[C@H]3O)cc(O)c12,-15%,·,·,·,·,-8%
CCCCCCCCCCCCC/C=C/[C@@H](O)[C@H](CO)NCCCCCCCC,4%,-4%,?,·,-1%,-25%
COc1cccc(CNCc2ccc(OC)cc2OC)c1,0%,·,·,·,·,-14%
CCOC(=O)c1ccc(NC(=O)COc2ccccc2CNCCc2ccccc2)cc1,-8%,20%,-13%,?,-1%,50µM*
O=C(NCc1ccco1)/C(=C\c1ccco1)NC(=O)c1ccc(Br)o1,0%,-8%,-7%,0%,0%,89µM*
Cc1cc(C)c2nc(-c3ccccn3)cc(C(=O)Nc3ccc(S(=O)(=O)Nc4onc(C)c4C)cc3)c2c1,?,2%,-5%,-56%,0%,35µM*
O=C1OC(Nc2ccc(F)c([N+](=O)[O-])c2)c2ccccc21 (stereo unspecified),-1%,·,0%,13%,-2%,-8%
Cc1cc(C)cc(-n2c(C)cc(C=C(C#N)C#N)c2C)c1,65%,10µM*,8%,-19%[46.1 µM],0%,15%
O=C1C[C@@H](O)[C@@H](O)[C@H]2[C@@H]3C(=O)N(Cc4ccccc4)C(=O)[C@@H]3CC[C@H]12,·,·,·,·,1%[10.1 µM],5%
CCOC(=O)c1sc(NC(=O)/C=C/c2cnn(CC)c2C)c(C(=O)OCC)c1C,-7%,33%[38.3 µM],?,-13%[46.1 µM],-1%,25µM*
C/C(=N\NC(N)=S)C1=CCC2C3CC[C@H]4CC(O)CC[C@]4(C)C3CC[C@]12C (stereo partly specified),8%,·,·,·,·,40µM*
COC(=O)c1ccc(NC(=O)COC(=O)CSc2nc(C)cc(C)n2)cc1,0.71µM*,0%[38.3 µM],6%,8%[46.1 µM],-1%,8%
C=C(C)[C@]12C[C@@H](C)[C@@]34OC(Cc5ccccc5)(O[C@@H]1[C@@H]3C=C(COC(=O)Cc1cc(OC)c(O)cc1I)C[C@]1(O)C(=O)C(C)=C[C@@H]41)O2,-10%,3%,·,·,5%,16%
CCC(C)Sc1ccc(-c2nc3cnccn3c2NC2CCCCC2)cc1 (stereo unspecified),28µM*,·,·,·,·,·
Cc1cc(=O)oc2cc(OCC(=O)N3CCOCC3)ccc12,?,3%,?,11%[46.1 µM],-1%,32µM*
CCC(C(=O)NCCc1cc(OC)ccc1OC)n1nc(C)c2sc3ccccc3c2c1=O (stereo unspecified),-12%,·,·,·,13µM*,·

# Bioassay records deposited in PubChem BioAssay by National Center for Advancing Translational Sciences (NCATS).
